This is part of a sample that, as a whole, favours compounds with a hit. Of some 79,000 tested, about 15% had one in any assay. A number with no mark means an inactive call. Activity calls are given as the source filed them. Rule as the data show it: active = growth inhibition above about 70%; inactive = the rest.

The nature of assay [1]: NCI Yeast Anticancer Drug Screen. Data for the rad50 strain (AID 155).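 Also: 0% = growth of vehicle-only cultures of the same strain.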 As to conditions: S. cerevisiae rad50 strain growth inhibition; at 50.0 µM; stronger effect = higher value. An outline of the steps:
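Compounds were tested on a yeast strain with an engineered DNA damage repair alteration; the reported value is growth inhibition normalised to vehicle treatment.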

Assay [2] can be described thus: NCI Yeast Anticancer Drug Screen. Data for the mec2-1 strain (AID 157). As to conditions: S. cerevisiae mec2-1 strain, at 50.0 µM, stronger effect = higher value. The essentials:
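Vehicle-treated cultures served as reference for growth inhibition of compound-exposed mec2-1 yeast.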

Assay [3] can be described thus: NCI Yeast Anticancer Drug Screen. Data for the sgs1 mgt1 strain (AID 161).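 Also: 0% = growth of cultures given vehicle only.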 As to conditions: S. cerevisiae sgs1 mgt1 strain, at 50.0 µM, stronger effect = higher value. The essentials:
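Genetically altered yeast, compound exposure, growth inhibition relative to vehicle.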

Assay [4] can be described thus: NCI Yeast Anticancer Drug Screen. Data for the cln2 rad14 strain (AID 165).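 Also: 0% = growth equal to vehicle treated cultures.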 As to conditions: S. cerevisiae cln2 rad14 strain, at 50.0 µM, stronger effect = higher value. An outline of the steps:
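Each compound was tested on cln2 rad14 yeast. Inhibition of growth was calculated against vehicle-exposed controls.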

Assay [5] is described as follows: NCI Yeast Anticancer Drug Screen. Data for the bub3 strain (AID 167). As to conditions: S. cerevisiae bub3 mutant strain, at 50.0 µM, stronger effect = higher value. The essentials:
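Growth of a checkpoint-deficient yeast mutant is measured after compound exposure. Values represent inhibition relative to vehicle.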

Assay [6] can be described thus: NCI Yeast Anticancer Drug Screen. Data for the mlh1 rad18 strain (AID 175). As to conditions: S. cerevisiae mlh1 rad18 strain growth inhibition; at 50.0 µM; stronger effect = higher value. The essentials:
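Vehicle-treated cultures served as the reference for growth inhibition in a yeast strain carrying DNA damage repair alterations exposed to each compound.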

Regarding `CN1CCC(O)(c2ccccc2)C(c2ccccc2)C1` (stereo not given), the growth inhibition in assay [1] is 0.25%; in assay [2], 1.05%; in assay [3], -8.45%; in assay [4] it was 0.4%; in assay [5] it was 0.6%; in assay [6] it was -0.05%.
With `CNC(Cc1ccccc1)c1ccc(O)c(OC)c1` (stereo not given), the growth inhibition in assay [1] was -0.5%; in assay [2], -15.6%; in assay [3], -7.35%; in assay [4], -35%; in assay [5] it was 5.05%; in assay [6], 0.75%.
Regarding `C[N+](C)(C)CC1CCc2ccccc2C1=O` (stereo not given), the growth inhibition in assay [1] was 89.2% (active); in assay [2], 44.6%; in assay [3], 69.2%; in assay [4] it was 50.2%; in assay [5] it was 40.5%; in assay [6], 91.4% (active).
With `COP(=O)(OC)C(C)(C)NC(=O)NC(F)(F)F`, the growth inhibition in assay [1] was -1.9%; in assay [2], -14.9%; in assay [3], -24.6%; in assay [4] it was 28.9%; in assay [5] it was 11.1%; in assay [6], -4.25%.
For `C[Si](C)(C)CN(N=O)C(N)=O`, the growth inhibition in assay [1] was 1.55%; in assay [2], 3.4%; in assay [3] it was -3.45%; in assay [4], -25.2%; in assay [5] it was 3.95%; in assay [6], 9.45%.
With `CC1(C)N(C(=S)Nc2ccccc2)C1(C)C`, the growth inhibition in assay [1] is 6.45%; in assay [2] it was 1.3%; in assay [3], 5.25%; in assay [4] it was -26.2%; in assay [5], -5.2%; in assay [6] it was 5.8%.
In the case of `O=[N+]([O-])c1ccc(SC2CCCCCCC2Br)c([N+](=O)[O-])c1` (stereo not given), the growth inhibition in assay [1] was -16.9%; in assay [2], -13.5%; in assay [3] it was -0.5%; in assay [4] it was -33.6%; in assay [5], 8.95%; in assay [6], -18.4%.
As to `S=P(C1CCCCC1)(C1CCCCC1)C(c1cccnc1)N1CCCC1` (stereo not given), the growth inhibition in assay [1] was -6.85%; in assay [2] it was -9.1%; in assay [3], -6.3%; in assay [4], -5.85%; in assay [5] it was 20.6%; in assay [6] it was 14.1%.
Turning to `O=c1ccc(=O)[nH][nH]1.[Mn]`, the growth inhibition is 2.05% in assay [1]; 4.5% in assay [2]; -13.6% in assay [3]; 17.1% in assay [4]; 7.2% in assay [5]; -1.7% in assay [6].
Consider `CCCCCCN(CCCCCC)C1C=CCCC1` (stereo not given), for which the growth inhibition in assay [1] is -5.4%; in assay [2], -11.2%; in assay [3] it was 0.25%; in assay [4], -32.6%; in assay [5] it was -2.2%; in assay [6], -4.15%.
On to `CO[C@H]1C[C@H](O[C@H]2CC[C@]3(C=O)[C@H]4CC[C@]5(C)[C@@H](C6=CC(=O)OC6)CC[C@]5(O)[C@@H]4CC[C@]3(O)C2)O[C@H](C)[C@H]1O`, for which the growth inhibition was 33.4% in assay [1]; -11.3% in assay [2]; 8.6% in assay [3]; 0.55% in assay [4]; -6.45% in assay [5]; 32.3% in assay [6].
Regarding `C1NCC2CNCC1O2`, the growth inhibition was 3.2% in assay [1]; -12.4% in assay [2]; -7.95% in assay [3]; 6.35% in assay [4]; 7.9% in assay [5]; -3.15% in assay [6].
As to `CC1(C(=O)O)OC1c1ccccc1` (stereo not given), the growth inhibition was 4.2% in assay [1]; 1.2% in assay [2]; 6.85% in assay [3]; -11.7% in assay [4]; 10.2% in assay [5]; -7.7% in assay [6].
`CCCCOP(=O)(/C=C/c1cccs1)OCCCC`: the growth inhibition in assay [1] is 81.2% (active); in assay [2], 37%; in assay [3], 79% (active); in assay [4], 7.95%; in assay [5] it was 61.5%; in assay [6], 37.1%.
Regarding `O=C1c2ccccc2OP(=O)(OCC(F)(F)F)OC1(C(F)(F)F)C(F)(F)F` (stereo not given), the growth inhibition in assay [1] is -21.4%; in assay [2] it was -54.7%; in assay [3], -15.2%; in assay [4], -65.5%; in assay [5], -41.5%; in assay [6], -22.8%.
Regarding `COC(=O)C1C(OC(=O)c2ccccc2)CC2CCC1N2C(N)=O` (stereo not given), the growth inhibition in assay [1] is -12.6%; in assay [2], -0.75%; in assay [3], -8.05%; in assay [4] it was -23%; in assay [5] it was -15.9%; in assay [6] it was 3.3%.
Turning to `CC(Cl)CN(CC(C)Cl)c1ccc2c(c1)Cc1cc([N+](=O)[O-])ccc1-2` (stereo not given), the growth inhibition in assay [1] was 10.3%; in assay [2], 5.7%; in assay [3] it was 33.7%; in assay [4], 25.9%; in assay [5], 4.5%; in assay [6], 12.7%.
Regarding `CCC1(CNC(=O)CN)C(=O)NC(=O)NC1=O`, the growth inhibition in assay [1] was -14.8%; in assay [2], -0.85%; in assay [3] it was -4.4%; in assay [4], 27.4%; in assay [5], 2.7%; in assay [6], 21.6%.
For `Cn1c(O)c(N=NC(N)=S)c(=O)n(C)c1=O`, the growth inhibition was 30.6% in assay [1]; 20.4% in assay [2]; 8.95% in assay [3]; -20.4% in assay [4]; -20.3% in assay [5]; 14.6% in assay [6].
In the case of `CCC(Br)C(=O)OCCCl` (stereo not given), the growth inhibition in assay [1] is 12%; in assay [2] it was 13.7%; in assay [3], 7.7%; in assay [4] it was -4.75%; in assay [5], 15.5%; in assay [6] it was 3.6%.

These data come from PubChem BioAssay (NCI).
